Test results as given in paper PMC4336329 (PLoS ONE, 2015).
In all, about 310,000 compounds went through this assay and about 14,000 (4.5%) showed an effect of 50% or more. Effects have a minus sign here. The entries come from a sample that favours strong results as a whole.

molecular target: human ether-à-go-go-related gene (hERG) potassium channel (human, UniProt Q12809); experiment: primary screen, population patch clamp on CHO cells stably expressing hERG; higher = less effect of the substance
Sequence (Q12809 whole entry, looked up): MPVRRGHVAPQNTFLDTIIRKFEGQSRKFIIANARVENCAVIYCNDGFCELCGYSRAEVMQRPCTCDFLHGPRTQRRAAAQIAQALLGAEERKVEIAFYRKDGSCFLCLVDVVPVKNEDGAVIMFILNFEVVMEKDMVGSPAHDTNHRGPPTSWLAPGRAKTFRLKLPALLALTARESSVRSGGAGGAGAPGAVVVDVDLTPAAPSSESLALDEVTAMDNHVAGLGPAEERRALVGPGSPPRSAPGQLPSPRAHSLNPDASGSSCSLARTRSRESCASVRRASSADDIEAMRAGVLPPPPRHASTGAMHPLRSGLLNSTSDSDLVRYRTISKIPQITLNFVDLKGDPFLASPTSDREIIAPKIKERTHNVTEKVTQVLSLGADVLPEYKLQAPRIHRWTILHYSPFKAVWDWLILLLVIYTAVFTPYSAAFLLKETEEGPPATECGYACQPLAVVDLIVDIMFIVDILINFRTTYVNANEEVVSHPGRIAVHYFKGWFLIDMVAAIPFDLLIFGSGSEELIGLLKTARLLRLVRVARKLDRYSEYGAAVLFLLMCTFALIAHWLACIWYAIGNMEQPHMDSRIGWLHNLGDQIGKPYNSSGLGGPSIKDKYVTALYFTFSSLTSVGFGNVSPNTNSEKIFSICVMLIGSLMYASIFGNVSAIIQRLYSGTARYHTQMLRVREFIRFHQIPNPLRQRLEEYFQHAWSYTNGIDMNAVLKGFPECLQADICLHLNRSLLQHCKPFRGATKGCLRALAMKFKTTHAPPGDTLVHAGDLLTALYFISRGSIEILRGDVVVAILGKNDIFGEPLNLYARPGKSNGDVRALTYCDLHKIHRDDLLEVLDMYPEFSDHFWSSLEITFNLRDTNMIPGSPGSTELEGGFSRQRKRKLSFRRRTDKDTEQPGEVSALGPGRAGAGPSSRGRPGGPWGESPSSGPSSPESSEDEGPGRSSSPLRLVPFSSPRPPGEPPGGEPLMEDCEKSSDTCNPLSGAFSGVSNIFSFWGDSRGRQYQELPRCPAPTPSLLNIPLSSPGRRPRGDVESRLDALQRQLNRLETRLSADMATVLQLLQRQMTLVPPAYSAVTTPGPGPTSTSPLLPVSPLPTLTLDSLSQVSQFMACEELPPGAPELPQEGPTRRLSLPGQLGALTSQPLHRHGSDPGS
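Note: peak tail current of the secondary pulse compared with the same well before compound.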

Row | Structure (SMILES) | hERG current change (%, negative = inhibition) at 10uM [%]
1 | CCOC(=O)C1(Cc2ccccc2C)CCCN(C(=O)CCc2c(C)noc2C)C1 (stereo not shown) | -29.3
2 | O=C(COc1ncnc2c(Cl)cc(Cl)cc12)NCCC1=CCCCC1 | 12.4
3 | CC(C)C[C@H]1CN=C(Nc2ccccc2)N1CC1CCCCC1 | -45.7
4 | Cl.OC(COc1ccccc1)CN1CCC(Cc2ccccc2)CC1 (stereo not shown) | -79.3
5 | CC(c1nccs1)N(C)C(=O)c1ccc(OC2CCN(CCc3ccccc3)CC2)cc1 (stereo not shown) | -51.4
6 | CCC(NC(=S)NCc1ccc(F)cc1)c1ccc(C)cc1 (stereo not shown) | 13.7
7 | CC(C)CC(=O)N1CCN(Cc2ccccc2[N+](=O)[O-])CC1.O=C(O)C(=O)O | -7.35
8 | COc1ccc2cc(CN(CC3CCCO3)S(=O)(=O)c3ccccc3Cl)c(=O)[nH]c2c1 (stereo not shown) | -36.7
9 | CCC1=NN(C(=O)c2cccnc2)C(O)(C(F)(F)F)C1 (stereo not shown) | 3.08
10 | CC1CCN(CC(C)CNC(=O)c2cc(-c3ccccn3)nc3ccccc23)CC1 (stereo not shown) | -62.5
11 | O=C(CCNS(=O)(=O)c1ccccc1F)N1CCN(C/C=C/c2ccccc2)CC1 | -47.8
12 | CCOC(=O)c1c(S(=O)(=O)NCCc2ccc(OC)c(OC)c2)c(C)n(C)c1C | 4.97
13 | O=C1c2ccccc2C(=O)C12OC2c1ccc(Cl)cc1 (stereo not shown) | 6.63
14 | COc1ccc(CN2CCN(c3ccccn3)CC2)c(OC)c1 | -75.9
15 | O=C(CCC1N=C2c3ccccc3N=C(SCc3ccccc3Cl)N2C1=O)NCc1ccco1 (stereo not shown) | -32.4
16 | COc1ccc(C(=O)N2CCN(Cc3ccc(OC)c(OC)c3)CC2)cc1.O=C(O)C(=O)O | 0.702
17 | O=C1NCCN(Cc2ccoc2)C1CC(=O)N(Cc1ccccc1)CC1CCC1 (stereo not shown) | 8.87
18 | CC(NC1c2ccccc2-c2ccccc21)c1ccccc1 (stereo not shown) | 9.54
19 | Cc1cc(NC(=O)c2cccc(S(=O)(=O)N3c4ccccc4CC3C)c2)no1 (stereo not shown) | -7.3
20 | Cc1cccc(C(=O)OCC(=O)c2ccc(CC(=O)N3CCOCC3)s2)c1C | -52.4
21 | CCc1cccc(N(C(=O)c2csnn2)C(C(=O)NC(C)(C)C)c2ccccn2)c1 (stereo not shown) | 1.65

Row | Structure (SMILES) | hERG current change (%, negative = inhibition) at 10uM [%]
22 | O=C(CN(C(=O)CCC(=O)Nc1ccccn1)c1cccc(F)c1)NCc1ccc(F)cc1 | -4.26
23 | COc1ccc(OC)c(S(=O)(=O)N2CCN(c3ccccn3)CC2)c1 | -12.5
24 | OCC1(Cc2ccc(Cl)cc2)CCN(CC2CC=CCC2)CC1 (stereo not shown) | -76.7
25 | COC(=O)c1ccc2nc(NC(=O)C3CC3)sc2c1 | 14
26 | O=C(NNC1=C(C(=O)C(F)(F)F)CCC1)c1ccccc1Cl | 13
27 | CN1CCN(C2Cc3cc(F)ccc3Sc3ccc(Cl)cc32)CC1.O=C(O)/C=C\C(=O)O (stereo not shown) | -44.8
28 | CCN(CC)CCn1c(N)nc2ccccc21.Cl | 15.4
29 | Cc1ccc(NC(=O)c2cccc(N3C(=O)CCC3=O)c2)nc1 | 3.86
30 | S=C(NCc1ccccc1)N1CCCCC1 | -1.03
31 | Cc1ccc(CN2CCN(/N=C/c3ccc(Cl)c([N+](=O)[O-])c3)CC2)cc1 | -4.43
32 | O=C(O)C(=O)O.O=C(c1ccccc1)c1ccc(OCC(O)CNCc2ccc(Cl)cc2)cc1 (stereo not shown) | -66.6
33 | Cc1nc(C(C)NC(=O)c2cc(COc3ccc(F)c(F)c3)on2)cs1 (stereo not shown) | -11.2
34 | CCOc1ccccc1N(CC(=O)NC1CCCCC1)S(=O)(=O)c1ccc(C)cc1 | -7.2
35 | Cc1c(NC(=O)Cn2cc([N+](=O)[O-])cn2)c(=O)n(-c2ccccc2)n1C | 11.7
36 | Cc1cc(C(=O)NCc2ccc3c(c2)OCO3)n(-c2ccccc2)n1 | -14.8
37 | O=C(Nc1cccc(F)c1)NC1CC2CCCC(C1)N2C1CC1 (stereo not shown) | -8.34
38 | Cc1onc(-c2ccccc2Cl)c1C(=O)Nc1ccc(S(=O)(=O)NCC2CCCO2)cc1 (stereo not shown) | -10.5
39 | CC(C)CC(=O)NC(=S)N1CCN(c2ccc([N+](=O)[O-])cc2Cl)CC1 | -30.9
40 | CC(C)C[C@H](NC(=O)C1CC(=O)N(c2ccc3c(c2)OCO3)C1)C(=O)NC1CCCC1 (stereo partly shown) | -0.704
41 | CCC(=O)OCc1c(C(F)(F)F)nn(C)c1Sc1ccc(F)cc1 | -8.79
42 | CCn1nc(C)cc1C(=O)N1CCCC(C(=O)c2ccccc2SC)C1 (stereo not shown) | -1.16

Row | Structure (SMILES) | hERG current change (%, negative = inhibition) at 10uM [%]
43 | c1cnc(N2CCSCC2)nc1 | 0.773
44 | CC(NC(=O)c1ccccc1)c1nnc(SCc2nc3ccccc3c(=O)[nH]2)n1C (stereo not shown) | 14
45 | CC(C)(C)C(=O)C1=C(O)C(=O)N(Cc2ccccc2)C1c1ccccc1Cl (stereo not shown) | 14.1
46 | OCCC1CN(Cc2c(O)ccc3ccccc23)CCN1CCc1ccccc1 (stereo not shown) | -27.1
47 | COc1ccc(N2C(=O)CC(N3CCN(c4nc5ccccc5s4)CC3)C2=O)cc1 (stereo not shown) | -30.9
48 | COc1ccc(CN2CCCC(C(=O)N(C)Cc3ccccc3)C2)cc1OC.O=C(O)C(=O)O (stereo not shown) | -71.1
49 | CCC/C(=N\NC(=O)c1ccc(CSc2nncn2C)cc1)c1ccccc1 | -8.28
50 | CC(c1ccccc1)n1cncc1C(=O)O (stereo not shown) | 18
51 | CN(Cc1ccccc1)Cc1nc2c(c(=O)n(C)c(=O)n2C)n1Cc1ccccc1Cl | -5.6
52 | CCOC(=O)C1CCN(C2=NC(=O)/C(=C/c3ccc(O)cc3)S2)CC1 | -67.1
53 | N#Cc1cccc(NC(=O)CSc2nnc(C3CC3)n2C2CC2)c1 | -52.4
54 | COc1ccc(NC(=O)c2cn(CCC#N)nc2-c2cc3ccccc3o2)cc1 | -0.308
55 | CC(C)OC(=O)CC(=O)CSc1nc2c(cc1C#N)CCCCCC2 | -4.33
56 | C=CCNC(=O)c1c(Cl)cnn1-c1ccc(C)cc1 | -4.22
57 | CC(C)CCC(O)(c1ccccc1)C(CN1CCOCC1)c1ccccc1.Cl (stereo not shown) | -1.36
58 | CC(=NCCCn1ccnc1)c1c(O)n(-c2ccccc2)c(=O)[nH]c1=O | 5.91
59 | CN(Cc1nc(-c2ccncc2)no1)S(=O)(=O)c1ccc(Cl)cc1 | -55.5
60 | Cc1cc(C)c(C)c(S(=O)(=O)NCC(=O)N2CCCC2)c1C | 7.49
61 | CCOC(=O)/C(=C\c1c[nH]c2ccccc12)NC(C)=O | 0.157
